Screening data (PubChem)
T cruzi growth-1 – blocks T. cruzi growth in NIH3T3 culture | T. cruzi beta-gal in NIH3T3, GalScreen luminescence, 90 h | 5.9% of 77,000 active | inhibition, % at 8.34 µM;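 active means mean inhibition above about 93%, with at least 55% of replicates each passing it, limit read from the data, passing the limit was not always enough; inconclusive means only one of those two conditions holds; inactive means neither condition holds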
C diff growth – C. difficile growth inhibition; Clostridium difficile clinical isolate growth, OD600, 24 h; stronger effect = lower value; 0.25% of 86,000 active; growth activity, negative = inhibition, % at 16 µg/mL (by protocol); AID 1259249;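 active means mean growth activity at or below -80% and every replicate also at or below -80%; inconclusive means mean at or below -80% but some replicate above -80%; inactive means mean growth activity above -80%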;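 further: 0% = DMSO wells and -100% = levofloxacin 16 µg/mL wells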
Pf Dd2 inh – inhibitors of Plasmodium falciparum Dd2 growth; P. falciparum Dd2 growth, SYBR Green, 72 h; stronger effect = lower value; activity change, % at 10 µM; 2.3% of 94,000 active; in the data active means activity change below about -80%; inconclusive means no clear call, values can overlap the other calls
T cruzi growth-2 – Trypanosoma cruzi proliferation inhibition | shares compounds with T cruzi growth-1 | T. cruzi beta-gal in NIH3T3, GalScreen luminescence, 90 h | inhibition, % at 8.35 µM | 72% of 5,600 active;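 active means mean replicate inhibition above about 95% and at least 55% of replicates individually reaching it, limit read from the data; inconclusive means only one of the two criteria is met; inactive means neither criterion is met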
T cruzi growth-3 – Trypanosoma cruzi proliferation inhibition | shares compounds with T cruzi growth-1 | T. cruzi beta-gal in NIH3T3, GalScreen luminescence, 90 h | inhibition, % at 2.09 µM | 21% of 5,600 active | AID 651740;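 active means mean inhibition above about 95%, with at least 55% of replicates also reaching it, limit read from the data; inconclusive means meets just one of the two conditions; inactive means meets neither condition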;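 further: plate controls were neutral control median for no effect and positive control median for full effect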
3T3 cytotox – NIH/3T3 (mouse) viability loss | NIH/3T3 viability, CellTiter-Glo ATP luminescence, 90 h | AID 651742 | 14% of 5,600 active | cytotoxicity (signal decrease), % at 8.35 µM | shares compounds with T cruzi growth-1;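 active means mean signal decrease across replicates above about 35% based on untreated-well scatter, with enough replicates individually passing, limit read from the data; inconclusive means no rule stated though some were filed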;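 further: 0% = median of neutral control wells and 100% = median of positive control wells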
NIH3T3 tox 2 – kills mouse NIH/3T3 fibroblasts; NIH/3T3 viability, CellTiter-Glo ATP luminescence, 90 h; 56% of 5,600 active; inhibition, % at 24.9 µM; shares compounds with T cruzi growth-1;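 active means mean loss of cell viability signal at or above a set limit, and enough replicates individually reaching it; inconclusive means meets only the mean limit or only the replicate share; inactive means meets neither condition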;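 further: 0% = median of neutral control wells and 100% = median of positive control wells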
An asterisk follows results filed as active; ? = inconclusive; . = no result shown. Rows were chosen to be rich in hits. Some 6.7% of all compounds tested hit in one or more screens of this group.

SMILES	T cruzi growth-1	C diff growth	Pf Dd2 inh	T cruzi growth-2	T cruzi growth-3	3T3 cytotox	NIH3T3 tox 2
O=C(C[C@H]1CC[C@@H]2[C@H](COC[C@H](O)CN2Cc2ccc3c(c2)OCO3)O1)N1CCOCC1	26	.	1	.	.	.	.
O=C(NCC(F)(F)F)[C@H]1[C@H](CO)[C@H]2Cn3c(cccc3=O)[C@@H]1N2C(=O)C1CCC1	3	1	18	.	.	.	.
C[C@H](CO)N1C[C@H](C)[C@@H](CN(C)C)Oc2cc(C#Cc3ccccn3)ccc2S1(=O)=O	.	-6	24	.	.	.	.
C[C@@H]1CN([C@H](C)CO)C(=O)Cc2cc(NC(=O)Nc3ccc4c(c3)OCO4)ccc2O[C@@H]1CN(C)Cc1ccc(Oc2ccccc2)cc1	78	5	1	.	.	.	.
CC(C)NC(=O)N(C)C[C@@H]1OCCCC[C@@H](C)Oc2ccc(NC(=O)NC3CCCCC3)cc2C(=O)N([C@@H](C)CO)C[C@H]1C	22	2	.	.	.	.	.
C[C@H]1CN([C@@H](C)CO)S(=O)(=O)c2ccc(C3=CCCCC3)cc2O[C@H]1CN(C)C(=O)C1CC1	71	-4	-4	.	.	.	.
C[C@@H]1CN([C@H](C)CO)C(=O)Cc2cc(NS(=O)(=O)c3cccs3)ccc2O[C@@H]1CN(C)C(=O)NC1CCCCC1	13	-3	23	.	.	.	.
C[C@H]1CCCCO[C@H](CN(C)Cc2ccc3c(c2)OCO3)[C@@H](C)CN([C@@H](C)CO)C(=O)c2cc(NC(=O)Nc3ccc4c(c3)OCO4)ccc2O1	100*	.	-65	99*	110*	32	106*
C[C@H](CO)N1C[C@H](C)[C@H](CN(C)S(=O)(=O)c2ccc(Cl)cc2)OCCCC[C@H](C)Oc2ccc(NS(=O)(=O)c3cccs3)cc2C1=O	111*	-2	.	97*	45	-24	-46
C[C@H](CO)N1C[C@H](C)[C@@H](CN(C)C(=O)c2cccc(F)c2)Oc2ncc(/C=C/c3ccccc3)cc2C1=O	115	0	?	.	.	.	.
Cc1noc(C)c1S(=O)(=O)N(C)C[C@H]1Oc2ccc(NS(=O)(=O)c3cn(C)cn3)cc2CC(=O)N([C@@H](C)CO)C[C@@H]1C	-2	16	-5	.	.	.	.
O=C(C1CCC1)N1CCCCN2[C@@H](CO)[C@@H](c3ccc(C#CC4CCCC4)cc3)[C@@H]2C1	86	4	-56	.	.	.	.
C[C@H]1CN([C@@H](C)CO)C(=O)c2c(c3ccccc3n2C)-c2ccccc2CO[C@H]1CN(C)Cc1cccc(C(F)(F)F)c1	.	12	-75	.	.	.	.
CCCNC(=O)C[C@H]1CC[C@H]2[C@@H](COc3ccc(NC(=O)NCC)cc3C(=O)N2C)O1	38	-8	14	.	.	.	.
Cc1ccc(-c2ccc([C@@H]3[C@@H](CO)N4CCCCN(C(=O)Nc5cccc(F)c5)C[C@@H]34)cc2)cc1	105*	65	-20	89	?	69*	105*
C[C@H](CO)N1C[C@H](C)[C@H](CN(C)Cc2ccc(C(F)(F)F)cc2)Oc2c(NC(=O)c3nc4ccccc4s3)cccc2C1=O	97*	.	-87*	100*	98*	15	93*
C[C@H]1CN([C@@H](C)CO)C(=O)c2cccc(NC(=O)CCCCCC(=O)Nc3ccccc3N)c2O[C@@H]1CN(C)Cc1ccc2c(c1)OCO2	127*	.	-92*	107*	108*	-1	25*
C[C@H](CO)N1C[C@H](C)[C@H](CN(C)Cc2ccncc2)Oc2cc(-c3ccccc3F)ccc2S1(=O)=O	106*	2	9	93	91	59*	76*
OC[C@@H]1[C@H](c2ccc(Br)cc2)[C@H]2CN(Cc3ccccn3)CCCCN12	97*	7	-7	99*	58	-1	0
C/C=C/c1ccc2c(c1)O[C@H](CN(C)Cc1ccc(F)cc1)[C@@H](C)CN([C@@H](C)CO)S2(=O)=O	117*	31	-6	?	89	8	104*
CCc1csc(N2[C@H](C#N)[C@@H](c3ccc(-c4cccc(F)c4)cc3)[C@H]2CO)n1	100*	13	-14	108*	89	29	31*
COc1ccccc1CNC(=O)C[C@@H]1CC[C@H]2[C@@H](COC[C@H](O)CN2Cc2ccc3c(c2)OCO3)O1	101*	88	-7	76	28	12	7
COc1ccc2c3c([nH]c2c1)[C@H](CO)N(CC1CC1)CC31CCN(C(=O)c2ccc(F)cc2)CC1	.	8	-70	.	.	.	.
COc1ccc(-c2ccc3n(c2=O)C[C@@H]2[C@@H](CO)[C@H](C(=O)NCCN4CCCCC4)N(C)[C@H]32)cc1	.	-1	47	.	.	.	.
CCNC(=O)C[C@@H]1CC[C@@H]2[C@@H](COc3ccc(NC(=O)c4ccc5c(c4)OCO5)cc3C(=O)N2C)O1	27	-5	-11	.	.	.	.
SMILES	T cruzi growth-1	C diff growth	Pf Dd2 inh	T cruzi growth-2	T cruzi growth-3	3T3 cytotox	NIH3T3 tox 2
CNC[C@@H]1OCCCC[C@@H](C)Oc2ccc(NC(=O)c3ccccc3)cc2C(=O)N([C@H](C)CO)C[C@H]1C	6	-3	.	.	.	.	.
C[C@@H]1CCCCO[C@H](CN(C)S(=O)(=O)c2ccc(Cl)cc2)[C@@H](C)CN([C@H](C)CO)C(=O)c2cc(NS(=O)(=O)c3ccccc3)ccc2O1	57	-2	-19	.	.	.	.
O=C(N[C@H]1CC[C@@H](CCNS(=O)(=O)c2ccc(Cl)cc2)O[C@H]1CO)c1cnccn1	-30	-1	-6	.	.	.	.
CCC(=O)Nc1ccc2c(c1)C(=O)N(C)C[C@H](OC)[C@H](C)CN(CC1CCCCC1)[C@H](C)CO2	-52	.	26	.	.	.	.
COc1ccc(NC(=O)N(C)C[C@H]2Oc3cc(-c4ccc(C)cc4)ccc3S(=O)(=O)N([C@H](C)CO)C[C@@H]2C)cc1	114*	2	-80	95	26	29	27
Cc1ccc(S(=O)(=O)N(C)C[C@H]2OCCCC[C@@H](C)Oc3ccc(NC(=O)Nc4ccc(F)cc4)cc3C(=O)N([C@H](C)CO)C[C@H]2C)cc1	.	.	-80	.	.	.	.
COc1ccc(CN(C)C[C@H]2Oc3ccc(NS(=O)(=O)c4cn(C)cn4)cc3C(=O)N([C@@H](C)CO)C[C@@H]2C)cc1	-1	0	27	.	.	.	.
C[C@H](CO)N1C[C@H](C)[C@H](CN(C)C(=O)CCCN(C)C)OCCCC[C@H](C)Oc2ccc(NS(=O)(=O)c3ccc(Cl)cc3)cc2C1=O	22	-2	-20	.	.	.	.
COCC(=O)N1CCCCN2[C@@H](CO)[C@H](c3ccc(-c4ccccc4)cc3)[C@@H]2C1	89	-7	-11	.	.	.	.
COc1ccc2c3c(n(C)c2c1)[C@@H](CO)N(C(C)=O)CC31CN(C(=O)c2ccccc2)C1	.	-3	14	.	.	.	.
